Source: PubChem BioAssay (NCI)
Compounds without any hit were thinned out: in the full panel of roughly 83,000, 20% have a hit.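 In brief: 96-well plates, 48 h treatment, single concentration, percent growth endpoint.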 Values without a mark were called inactive. Activity calls are given as the source filed them. Rule for the calls: active = growth percent below 10; inactive = the rest.

How the values were obtained:
Test in all cases: NCI-60 one-dose screen, 48 h (100 = growth as untreated, 0 = no growth, -100 = all killed)
Details in all cases: 10 µM unless noted
SK-MEL-2 melanoma = tested on: SK-MEL-2 melanoma
EKVX NSCLC = tested on: EKVX NSCLC
SN12C renal = tested on: SN12C renal
UO-31 renal = tested on: UO-31 renal
TK-10 renal = tested on: TK-10 renal
CAKI-1 renal = tested on: CAKI-1 renal
CCRF-CEM leukemia = tested on: CCRF-CEM leukemia
MOLT-4 leukemia = tested on: MOLT-4 leukemia
SR leukemia = tested on: SR leukemia
RPMI-8226 leukemia = tested on: RPMI-8226 leukemia
OVCAR-8 ovarian = tested on: OVCAR-8 ovarian
OVCAR-5 ovarian = tested on: OVCAR-5 ovarian
OVCAR-4 ovarian = tested on: OVCAR-4 ovarian
SK-OV-3 ovarian = tested on: SK-OV-3 ovarian
IGROV1 ovarian = tested on: IGROV1 ovarian
OVCAR-3 ovarian = tested on: OVCAR-3 ovarian
HS 578T breast = tested on: HS 578T breast
NCI/ADR-RES ovarian = tested on: NCI/ADR-RES ovarian
A498 renal = tested on: A498 renal
ACHN renal = tested on: ACHN renal

SMILES | growth (SK-MEL-2 melanoma) | growth (EKVX NSCLC) | growth (SN12C renal) | growth (UO-31 renal) | growth (TK-10 renal) | growth (CAKI-1 renal) | growth (CCRF-CEM leukemia) | growth (MOLT-4 leukemia) | growth (SR leukemia) | growth (RPMI-8226 leukemia) | growth (OVCAR-8 ovarian) | growth (OVCAR-5 ovarian) | growth (OVCAR-4 ovarian) | growth (SK-OV-3 ovarian) | growth (IGROV1 ovarian) | growth (OVCAR-3 ovarian) | growth (HS 578T breast) | growth (NCI/ADR-RES ovarian) | growth (A498 renal) | growth (ACHN renal) [%]
O=C(CCn1c[n+](CC(=O)c2ccc(-c3ccccc3)cc2)c2ccccc21)Nc1cccc2cccnc12 | 65.4% | 61.9% | 53.6% | 82.6% | 97.5% | 77.7% | 36.1% | 47.9% | 9.22% (active) | 3.25% (active) | 52.5% | 81.9% | 24.8% | 74.9% | 10.5% | 28.5% | 62.8% | 99.1% |  | 
CCOc1ccc(C(=O)Nc2ncc(Cc3ccc(F)cc3)s2)cc1 | -7.6% (active) | 41.3% | 36% | 41.9% | 57.9% | 38% | 17.3% | 18.7% | 19.6% | 25.5% | 22.1% | 34.1% | 54.1% | 36.2% | 40% |  | 1.23% (active) | 18.2% | 13.9% | 
O=C(CCn1c[n+](CC(=O)c2ccc(F)cc2)c2ccccc21)Nc1cccc2cccnc12 | 81.7% | 89.5% | 94% | 88.9% | 107% | 99.9% | 68.3% | 65.2% | 79.5% | 35.1% | 86.9% | 79.6% | 52.3% | 88.2% | 39.4% | 55.4% | 84.5% | 96.5% | 130% | 
CCCC(=O)NC(c1cccnc1)c1cc(C(C)(C)C)c2cccnc2c1O (stereo unspecified) | 30.5% | 21.7% | 29.5% | 13.6% | 42.3% | 16.2% | 9.16% (active) | 14.2% |  | 24.5% | 17.3% | 40.8% |  | 7.42% (active) | 6.31% (active) | 12.4% | 46.6% | 21.2% | 13.6% | 
CC1=CC(=O)C2=C(C)CC(OC(=O)CCc3ccccc3)[C@@H]3[C@H](OC(=O)[C@@H]3C)[C@@H]12 (stereo partly specified) | 103% | 102% | 95.3% | 79.1% | 102% |  |  | 83.6% | 86.8% | 74.7% | 96.8% | 95.9% | 91.6% | 91.6% | 82.7% | 98.6% | 104% | 98.2% | 82.4% | 
O=C(CCC(=O)N1CCOCC1)OCCCCCCSc1ccc([N+](=O)[O-])c2nonc12 | -40.6% (active) | 1.52% (active) | -74.7% (active) | -84.2% (active) | 13.4% | -31.2% (active) | -5.49% (active) | -2.71% (active) | -2.69% (active) | -21.1% (active) | -6.75% (active) | -20.1% (active) | -83.7% (active) | 39.8% | -88.7% (active) | -66.9% (active) | -8.04% (active) | 2.86% (active) |  | 
Cn1cc(-c2nnc(N)nc2-c2c[nH]c3ccc(F)cc23)c2cc(F)ccc21 | 97.1% | 89.1% | 81.3% | 57.1% | 121% |  | 39.4% | 23.5% | 41.1% | 65.6% | 90.3% | 109% | 98.4% | 88.4% | 35.7% | 78.6% | 84.1% | 86.7% | 86.3% | 
c1ccc(C(c2nc3ncncc3[nH]2)N2CSc3nc4ncncc4n3C2)cc1 (stereo unspecified) | 70.5% | 94.4% | 87.5% | 70.9% | 48.9% | 41% | 32.1% | 23.8% | 84.9% | 29.4% |  | 62.4% | 27.1% | 23.1% | 77.6% | 38.6% | 77.2% | 44.4% | 96.5% | 
Nc1ncc(-c2ccc3ncnc(Nc4cccc(Cl)c4F)c3c2)cn1 | 95.3% | 11.7% | 50.9% | 34.6% | -2.85% (active) | 38% | 65.6% | 72.3% | 66.3% | 47.6% | 64.3% | 47.8% | 69.5% | 0% (active) | 11.4% | 57.2% | 35% | 59.3% | -10.7% (active) | 
C#Cc1nc(C(C)=O)cs1 | 111% | 103% | 102% | 90.1% | 104% | 87.2% | 96.9% | 101% | 99.6% | 92.5% | 105% | 107% | 105% | 93% | 101% | 112% | 104% | 103% | 106% | 
CCn1c2ccccc2c2cc(-n3nncc3-c3ccccc3)ccc21 | 68.2% | 45.5% | 25.4% | 36.8% | 90.5% |  | 19.5% | 12.7% | 10.4% | 19.8% | 27% | 35.4% | 43% | 42.4% | 16.2% | 4.2% (active) | 19.3% | 6.13% (active) | -0.537% (active) | 
C=C(C)[C@@H]1CC[C@]2(COC)CC[C@]3(C)[C@H](CC[C@@H]4[C@@]5(C)CCCNC(C)(C)[C@@H]5CC[C@]43C)[C@@H]12 | 84.6% | 53.9% | 73.6% | 60.8% | 79.6% | 19% | -10.1% (active) | -32.3% (active) | -54.9% (active) | -36.8% (active) | 79.2% | 75.5% | 28.7% | 102% | 37.2% | 80.9% | 37.8% | 51.3% | 62.3% | 
COc1ccc([C@@H]2c3[nH]c4ccccc4c3C[C@H]3C(=O)N(C4CCN(CC5CCCCC5)CC4)CC(=O)N23)c(OC)c1 | 95.9% | 61.6% | 81.6% | 37.3% |  | 44.7% | 60.5% | 46.1% | 25.9% | 53.6% | 82.2% | 94.1% | 70.5% | 86.2% | 60% | 74.9% | 68.9% | 76.7% | 78.9% | 81.3
NC(N)=Nc1ccc(Oc2cccc(NC(N)=Nc3ccc(I)cc3F)c2)cc1 | 85.9% | 71.6% | 54.3% | 95.7% | 85.7% |  | 77.3% | 78.9% | 48.1% | 62.3% | 90.5% | 65.5% | 81.3% | 70.1% | 32.9% | 75.7% | 61.1% | 100% | 86.8% | 
COc1cc(-c2nc3sccn3c2-c2ccnc(S(C)(=O)=O)n2)ccc1F | 96% | 87.3% | 88.7% | 85.2% | 120% | 85.2% | 92.1% | 83.5% | 86.3% | 91.9% | 98.3% | 98.3% | 98.2% | 113% | 98.1% |  | 101% | 95.7% | 95.1% | 
COc1cc2c(cc1OC)C(Sc1ccc(F)cc1)c1c(nc(N)c(C#N)c1N)O2 (stereo unspecified) | -6.24% (active) | -86.6% (active) | -86.5% (active) | -98.1% (active) | -30.1% (active) |  | -13.6% (active) | 0.279% (active) | 0.989% (active) | -28% (active) | -15% (active) | -88.2% (active) | -66.1% (active) | -21.6% (active) | -85.7% (active) | -58.9% (active) | -4.38% (active) | -46.4% (active) | -42.8% (active) | 
